In PubChem BioAssay:
Activity calls are given as the source filed them.

Assays:
[1] = optical density shifts of acrAB sulA E. coli – strain DRC41, OD650, 48 h, E. coli filamentation inducer project, primary screen (AID 1152); conditions: higher = more signal, called active from +8 up or from −8 down;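 further: E. coli MC1000 strain DRC41 lacking acrAB efflux pump and sulA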
[2] = probe aLefty1 binding on compound microarray – biochemical, small-molecule microarray, 635/667 nm fluorescence, primary screen (AID 1153); conditions: higher = more signal;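 further: score merges spot fluorescence with signal-to-noise ratio from the scanned slide images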
[3] = plasmodial surface anion channel blockers, osmotic lysis – cell-based, P. falciparum Indochina, OD700, 1 h, primary screen (AID 1154); conditions: P. falciparum Indochina infected RBC osmotic lysis, higher = more signal, called active from +8 up or from −8 down
[4] = plasmodial surface anion channel blockers, osmotic lysis – cell-based, P. falciparum Indochina, OD700, 2 h, primary screen (AID 1155);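 further: lysis reports solute entry through the parasite surface anion channel PSAC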; conditions: P. falciparum Indochina infected erythrocytes, higher = more signal, called active from +8 up or from −8 down
[5] = changes in parasitized red cell lysis, either direction – P. falciparum Indochina, OD700, 3 h, PSAC antagonist project, primary screen (AID 1156); conditions: P. falciparum-infected erythrocytes, osmotic lysis, higher = more signal, called active from +8 up or from −8 down
[6] = plasmodial surface anion channel blockers, osmotic lysis – cell-based, P. falciparum Indochina, OD700, 18 h, primary screen (AID 1157); conditions: P. falciparum Indochina infected erythrocytes, osmotic lysis OD700, 18 h; higher = more signal, called active from +8 up or from −8 down
[7] = S6 kinase pathway phospho-S6 level changes – cell-based, A549, cytoblot, luminescence, serum-stimulated, primary screen (AID 1158); conditions: 5 h, higher = more signal;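 further: serum-stimulated A549 lung adenocarcinoma cells; signal is phosphorylated S6 detected by cytoblot immunostaining with HRP secondary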
[8] = molecular target: NADPH oxidase 2 (Homo sapiens) (UniProt P04839); experiment: compounds shifting NOX2 Amplex Red fluorescence – cell-based, HEK293-NOX2, PMA-stimulated, NOX inhibitor project, primary screen (AID 1159); conditions: 45 min, higher = more signal, called active from +8 up or from −8 down; further: test concentration not given here
[9] = molecular target: NADPH oxidase 4 (Homo sapiens) (UniProt Q9NPH5); experiment: compounds shifting NOX4 Amplex Red fluorescence – cell-based, HEK293-NOX4, tetracycline-induced, NOX inhibitor project, primary screen (AID 1160); conditions: HEK293-NOX4, Amplex Red H2O2 fluorescence, 45 min; higher = more signal, called active from +8 up or from −8 down
[10] = molecular target: NADPH oxidase 5 (Homo sapiens) (UniProt Q96PH1); experiment: compounds shifting NOX5 Amplex Red fluorescence – cell-based, HEK293-NOX5, NOX inhibitor project, primary screen (AID 1161); conditions: HEK293-NOX5, ionomycin, 45 min, higher = more signal
Sequence of NADPH oxidase 5 (Homo sapiens) (Q96PH1 whole entry, looked up): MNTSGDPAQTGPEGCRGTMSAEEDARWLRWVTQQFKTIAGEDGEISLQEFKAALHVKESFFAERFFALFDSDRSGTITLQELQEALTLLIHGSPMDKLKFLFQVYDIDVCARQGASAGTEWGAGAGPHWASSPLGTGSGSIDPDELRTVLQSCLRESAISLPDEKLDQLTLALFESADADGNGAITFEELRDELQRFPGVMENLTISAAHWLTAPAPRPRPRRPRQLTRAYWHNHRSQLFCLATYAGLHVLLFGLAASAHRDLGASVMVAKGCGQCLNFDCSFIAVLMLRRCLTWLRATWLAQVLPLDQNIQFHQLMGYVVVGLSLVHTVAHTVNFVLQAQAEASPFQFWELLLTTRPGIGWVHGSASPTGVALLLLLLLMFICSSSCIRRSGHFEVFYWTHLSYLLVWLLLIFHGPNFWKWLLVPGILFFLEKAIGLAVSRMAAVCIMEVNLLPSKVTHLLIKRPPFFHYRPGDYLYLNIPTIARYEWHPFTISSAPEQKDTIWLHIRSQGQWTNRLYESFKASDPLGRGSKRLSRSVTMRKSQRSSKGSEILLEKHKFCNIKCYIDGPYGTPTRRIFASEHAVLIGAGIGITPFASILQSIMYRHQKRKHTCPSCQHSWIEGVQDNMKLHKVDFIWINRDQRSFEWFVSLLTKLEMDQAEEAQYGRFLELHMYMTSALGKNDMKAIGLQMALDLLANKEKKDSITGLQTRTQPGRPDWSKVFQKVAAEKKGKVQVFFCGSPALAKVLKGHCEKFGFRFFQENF

Sequence of NADPH oxidase 4 (Homo sapiens) (Q9NPH5 whole entry, looked up): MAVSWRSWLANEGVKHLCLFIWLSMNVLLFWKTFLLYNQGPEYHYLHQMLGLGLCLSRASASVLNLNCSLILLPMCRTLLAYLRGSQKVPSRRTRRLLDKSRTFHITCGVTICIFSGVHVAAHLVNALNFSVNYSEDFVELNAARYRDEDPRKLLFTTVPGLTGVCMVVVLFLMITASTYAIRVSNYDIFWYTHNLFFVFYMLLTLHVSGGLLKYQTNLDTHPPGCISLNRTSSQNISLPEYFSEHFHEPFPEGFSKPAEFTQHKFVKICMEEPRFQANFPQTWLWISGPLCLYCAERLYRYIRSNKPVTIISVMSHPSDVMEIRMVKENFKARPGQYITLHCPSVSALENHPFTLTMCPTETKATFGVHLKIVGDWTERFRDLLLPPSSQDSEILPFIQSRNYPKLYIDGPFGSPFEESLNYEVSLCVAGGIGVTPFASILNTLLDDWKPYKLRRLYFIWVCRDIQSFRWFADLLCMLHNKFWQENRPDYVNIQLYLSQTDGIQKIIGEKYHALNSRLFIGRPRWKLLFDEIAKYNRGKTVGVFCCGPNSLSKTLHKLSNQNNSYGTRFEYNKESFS
Sequence of NADPH oxidase 2 (Homo sapiens) (P04839 whole entry, looked up): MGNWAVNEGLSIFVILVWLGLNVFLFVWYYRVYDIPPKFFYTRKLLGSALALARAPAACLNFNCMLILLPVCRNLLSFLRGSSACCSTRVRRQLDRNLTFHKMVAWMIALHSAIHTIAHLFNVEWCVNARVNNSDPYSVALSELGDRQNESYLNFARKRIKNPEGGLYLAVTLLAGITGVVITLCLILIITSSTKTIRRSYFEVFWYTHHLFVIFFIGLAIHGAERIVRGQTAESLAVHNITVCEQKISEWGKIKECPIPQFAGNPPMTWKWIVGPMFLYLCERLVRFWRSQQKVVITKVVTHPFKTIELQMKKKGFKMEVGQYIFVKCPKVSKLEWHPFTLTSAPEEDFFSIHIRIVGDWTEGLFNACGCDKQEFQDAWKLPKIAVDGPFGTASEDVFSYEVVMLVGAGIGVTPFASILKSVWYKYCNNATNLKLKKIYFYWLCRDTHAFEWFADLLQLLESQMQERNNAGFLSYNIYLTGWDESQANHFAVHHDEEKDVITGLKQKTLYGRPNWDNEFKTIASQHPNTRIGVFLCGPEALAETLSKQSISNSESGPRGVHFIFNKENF

| SMILES | z-score [1] | composite z-score [2] | z-score [3] | z-score [4] | z-score [5] | z-score [6] | z-score [7] | z-score [8] | z-score [9] | z-score [10] |
| --- | --- | --- | --- | --- | --- | --- | --- | --- | --- | --- |
| O=C(NCCO)C1=C[C@H](Oc2ccccc2I)[C@@H](O)[C@H](N(Cc2ccco2)C(=O)Cc2ccccc2)C1 | -0.673 (inactive) | 0.0752 | 0.877 (inactive) | 0.799 (inactive) | 1.1 (inactive) | 0.304 (inactive) | 0.202 | 1.34 (inactive) | 0.254 (inactive) | 0.351 |
| O=C1O[C@H](c2ccccc2)[C@H](c2ccccc2)N2[C@H]1[C@@H](C(=O)N1CCCCCCC1)[C@]1(C(=O)Nc3ccc(C#CC4=CCCCC4)cc31)[C@H]2c1ccc(OCCO)cc1 | 2.72 (inactive) | 2.88 | 10.2 (active) | 0.658 (inactive) | 1.08 (inactive) | -1.25 (inactive) | 2.85 | -0.708 (inactive) | 0.14 (inactive) | -2.05 |
| COc1ccccc1CN1C(=O)c2ccccc2[C@@]2(Cc3ccccc3N(CC(C)C)C2=O)[C@@H]1c1ccc(CO)cc1 | -0.12 (inactive) | -0.827 | 0.226 (inactive) | 0.215 (inactive) | 0.297 (inactive) | 0.109 (inactive) | 0.0317 | -0.0964 (inactive) | 0.11 (inactive) | 1.12 |
| O=C(c1ccccc1)N1C(=O)[C@]2(COC(c3ccc(OCCCO)cc3)=N2)Cc2ccccc21 | -0.788 (inactive) | 0.638 | 27.1 (active) | 17.8 (active) | 3.39 (inactive) | 1.35 (inactive) | -0.394 | -0.0343 (inactive) | 0.0715 (inactive) | -1.69 |
| CO[C@H]1O[C@H](CO)[C@@H](OC(=O)Nc2cccc(F)c2)[C@H](OC(=O)Nc2ccccc2)[C@@H]1OC(=O)Nc1ccccc1 | -1.17 (inactive) | 0.22 | 8.61 (active) | 1.93 (inactive) | -0.476 (inactive) | 1.4 (inactive) | 0.646 | -1.12 (inactive) | -0.322 (inactive) | -1.08 |
| C[N+](C)(C)CCCC[C@@H]1NC(=O)[C@H]2C[C@@H](C(=O)NCCCCCCNC(=O)CS)[C@@H](c3cccc(OCCO)c3)N2C1=O | 0.415 (inactive) | 0.0774 | 3.29 (inactive) | 0.679 (inactive) | 1.8 (inactive) | 0.0805 (inactive) | 0.0934 | 1.18 (inactive) | 0.639 (inactive) | 1.24 |
| CN(C)C(=O)[C@]1(Cc2ccccc2N=[N+]=[N-])N=C(c2ccc(OCCCO)cc2)O[C@@H]1c1ccccc1N=[N+]=[N-] | 1.02 (inactive) | 0.431 | 30.7 (active) | 25.6 (active) | 1.15 (inactive) | 7.43 (inactive) | 2.53 | -1.59 (inactive) | 0.482 (inactive) | 0.199 |
| O=C1C[C@@](C(=O)NC2CC2)(c2ccc([N+](=O)[O-])cc2)[C@@H](c2ccc(CO)cc2I)N1C1CCCCC1 | -0.178 (inactive) | -0.034 | 16.5 (active) | 2.28 (inactive) | 3.03 (inactive) | 0.797 (inactive) | -0.552 | 1.37 (inactive) | 0.666 (inactive) | 2.04 |
| O=C(OCc1ccccc1)C1=CCC2c3[nH]c4ccccc4c3C(=O)C1N2S(=O)(=O)c1ccccc1[N+](=O)[O-] (stereo not given) | -1.33 (inactive) | -0.192 | 7.08 (inactive) | 2.13 (inactive) | 0.105 (inactive) | 1.1 (inactive) | -0.605 | 0.663 (inactive) | -0.294 (inactive) | -1.97 |
| Cc1nc2cc(Br)ccc2c(=O)o1 | 0.776 (inactive) | 0.442 | 0.252 (inactive) | 0.0276 (inactive) | 0.193 (inactive) | -0.509 (inactive) | 0.472 | 0.288 (inactive) | -0.0246 (inactive) | 0.256 |
| [N-]=[N+]=Nc1ccccc1[C@@H]1OC(c2ccc(OCCCO)cc2)=N[C@]1(Cc1ccccc1)C(=O)N1CCOCC1 | 0.123 (inactive) | 0.391 | 31.8 (active) | 32.1 (active) | 2.51 (inactive) | 3.91 (inactive) | -0.37 | -0.507 (inactive) | -0.36 (inactive) | -1.77 |
| CCC(CC)C(O)C1C=CC2C(=O)NC(=O)C2N1Nc1ccc(Cl)cc1Cl (stereo not given) | -1.69 (inactive) | 0.348 | 1.55 (inactive) | 0.65 (inactive) | 0.0089 (inactive) | 1.24 (inactive) | -1.5 | -0.017 (inactive) | -4.41 (inactive) | -2.93 |
| NC(=O)NCC#Cc1ccc2c(c1)[C@]1(C(=O)N2)[C@H](C(=O)Nc2nc3ccccc3s2)[C@H]2C(=O)O[C@H](c3ccccc3)[C@H](c3ccccc3)N2[C@@H]1c1ccccc1OCCO | 1.07 (inactive) | 1.33 | 1.39 (inactive) | 0.831 (inactive) | 1.18 (inactive) | -0.247 (inactive) | 1.76 | 0.643 (inactive) | -0.228 (inactive) | -3.4 |
| Cc1ccc(S[C@]2(C(=O)O)CC(=O)N(C(C)C)[C@@H]2c2ccc(CO)cc2I)cc1 | 3.35 (inactive) | 0.775 | 14.3 (active) | 1.02 (inactive) | 0.532 (inactive) | -0.263 (inactive) | 2.24 | 0.899 (inactive) | -2.47 (inactive) | 0.852 |
| COCCOC(=O)N1C(=O)[C@@]2(c3cc(C#CCCO)ccc31)[C@H](C(N)=O)[C@H]1C(=O)O[C@H](c3ccccc3)[C@H](c3ccccc3)N1[C@@H]2c1ccc(O)cc1 | -0.903 (inactive) | -0.15 | 2.44 (inactive) | 0.213 (inactive) | -0.458 (inactive) | -0.0317 (inactive) | -0.237 | 0.463 (inactive) | 0.561 (inactive) | 0.728 |
| COC(=O)[C@@]1(Cc2ccc(F)cc2)[C@H]2c3cc(C(=O)N(C)C)n(Cc4cc(F)c(F)c(F)c4)c3C[C@H]2CN1C(=O)c1ccccc1 | -1.42 (inactive) | 0.5 | 4.21 (inactive) | 0.548 (inactive) | 0.365 (inactive) | 1.16 (inactive) | -0.359 | 0.525 (inactive) | 2.18 (inactive) | 1.26 |
| Cc1ccc(S[C@]2(C(=O)NCCCN(C)C)CC(=O)N(Cc3ccccc3C(F)(F)F)[C@@H]2c2ccc(CO)cc2)cc1 | 0.674 (inactive) | 0.337 | 0.926 (inactive) | 0.479 (inactive) | 0.298 (inactive) | -0.0133 (inactive) | 0.104 | -6.22 (inactive) | 0.165 (inactive) | 0.526 |
| COC(=O)[C@@]1(CCC(=O)OC(C)(C)C)N=C(c2ccc(OCCCO)cc2)O[C@H]1c1ccccc1N=[N+]=[N-] | -0.871 (inactive) | -0.39 | 28.2 (active) | 25.2 (active) | 1.67 (inactive) | 5.1 (inactive) | -0.117 | -2.9 (inactive) | 0.248 (inactive) | -2.56 |
